Results filed as inconclusive are left out. Where a call stands in place of a potency, no number is given. Unmarked numbers belong to inactive results. Activity calls are given as the source filed them. The call rests on the fitted dose curve; in most records, active means well fitted activation curve with a large enough effect in the signal ratio, with a control signal flat; inconclusive means small, poorly fitted or top-dose-only effect, or a change in a side signal; inactive means flat fitted curve, though single readings scatter; the % refers to the signal ratio.
Potency means the concentration at half of the fitted maximal effect.

Chain of Thyrotropin receptor (Homo sapiens) (P16473 whole entry, looked up): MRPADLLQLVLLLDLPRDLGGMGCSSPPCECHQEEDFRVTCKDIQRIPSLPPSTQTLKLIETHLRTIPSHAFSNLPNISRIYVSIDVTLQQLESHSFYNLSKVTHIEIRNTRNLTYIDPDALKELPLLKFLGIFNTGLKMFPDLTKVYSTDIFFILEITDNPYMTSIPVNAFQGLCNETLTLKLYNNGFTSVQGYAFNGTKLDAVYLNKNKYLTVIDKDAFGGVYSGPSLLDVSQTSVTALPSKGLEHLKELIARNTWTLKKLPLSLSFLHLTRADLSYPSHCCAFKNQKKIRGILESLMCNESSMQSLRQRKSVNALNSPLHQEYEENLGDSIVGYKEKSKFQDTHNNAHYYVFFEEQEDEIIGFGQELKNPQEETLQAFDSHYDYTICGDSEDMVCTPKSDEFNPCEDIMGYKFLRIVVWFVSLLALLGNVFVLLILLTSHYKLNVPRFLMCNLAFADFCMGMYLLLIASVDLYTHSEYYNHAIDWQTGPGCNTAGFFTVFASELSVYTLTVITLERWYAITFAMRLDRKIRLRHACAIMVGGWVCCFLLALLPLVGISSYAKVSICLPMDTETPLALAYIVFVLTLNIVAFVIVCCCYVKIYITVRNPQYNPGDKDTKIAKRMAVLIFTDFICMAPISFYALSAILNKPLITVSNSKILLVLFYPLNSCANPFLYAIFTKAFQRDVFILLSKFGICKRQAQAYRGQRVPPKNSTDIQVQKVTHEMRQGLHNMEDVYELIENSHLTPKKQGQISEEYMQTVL

This test concerns the target Thyrotropin receptor (Homo sapiens) (UniProt P16473). Nature of the test: Secondary Concentration-Response Assay for Agonists of the Thyroid Stimulating Hormone Receptor: HTRF Activity Detection.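 On activation: HEK 293 cells stably expressing human TSHR with RO 20-1724 phosphodiesterase inhibitor.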 The note with it: HEK293-TSHR cells, cAMP HTRF ratio, 30 min; series mostly up to 91.7 µM. In outline: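 Orthogonal confirmation in a separate TSHR-transfected HEK 293 line: cells in medium with 10 % FCS and 100 uM RO 20-1724 got compound for 30 min at room temperature. cAMP was measured by HTRF (d2-cAMP/anti-cAMP antibody), 615/660 nm emission.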
For the compound `CCOC(=O)COc1c(OC)cc(Cl)cc1C1Nc2ccccc2C(=O)N1c1cccc(C)c1` (stereo not given), the Potency entry was “inactive”.
Take `CC1(C)CC(=O)C2=C(C1)OC(N)=C(C#N)C2CCc1ccccc1` (stereo not given): the activation was -0.482% [at 0.00035 µM].
As for `O=c1c2c(-c3ccccc3)csc2ncn1/N=C/c1cn(-c2ccccc2)nc1-c1cccs1`, the Potency result is “inactive”.
Consider `COc1ccc(C2Nc3ccccc3C(=O)N2Cc2cccc(Cl)c2)cc1COc1ccc(NC(C)=O)cc1` (stereo not given), for which the Potency is 2.82 µM (active).
Still for that read-out and setting: for `CCN(CC)CCN1C(=O)c2ccccc2NC1c1ccc(F)cc1` (stereo not given) the value was “inactive”.
Turning to `CC1=CCC2C(=O)N(c3ccc(Br)cc3C)C(=O)C2C1` (stereo not given), the activation was 0.113% [at 0.00035 µM].
With `COc1ccc(CN(Cc2ccccc2)C(=O)c2ccco2)cc1COc1ccc(NC(C)=O)cc1`, the Potency is 15.8 µM (active).
On to `COc1ccc(C2Nc3ccccc3C(=O)N2Cc2ccccc2OC)cc1COc1ccc(NC(C)=O)cc1` (stereo not given), for which the Potency entry was “inactive”.
The same measure, in the same setting: for `COc1cc(C2Nc3ccccc3C(=O)N2Cc2ccco2)ccc1O` (stereo not given) the value was “inactive”; for `COc1ccc(C2=Nn3c(nnc3-c3ccccc3OC)SC2)cc1OC`, “inactive”; for `COc1ccc(C2Nc3ccccc3C(=O)N2Cc2ccco2)cc1OC` (stereo not given), “inactive”.
The same measure, in the same setting: for `O=C1c2ccccc2NC(c2cccc(F)c2)N1Cc1ccco1` (stereo not given) the value was “inactive”; for `COc1ccc2c(c1OC)C(=O)N1c3ccccc3C(=O)N(Cc3ccco3)C21` (stereo not given), “inactive”; for `COc1ccc(C2Nc3ccccc3C(=O)N2c2cccc3ccccc23)cc1COc1c(C)cccc1C` (stereo not given), “inactive”.
The same measure, in the same setting: for `COc1ccc(C2Nc3ccccc3C(=O)N2CC(C)(C)C)cc1COc1ccc(NC(C)=O)cc1` (stereo not given) the value was “inactive”.
Turning to `COc1ccc(C2Nc3ccccc3C(=O)N2Cc2ccccc2)cc1OCc1ccc(NC(C)=O)cc1` (stereo not given), the Potency result was “inactive”.
On the same count and under the same terms, for `COc1ccc(-c2nc3cccc(OC)c3c(=O)n2Cc2ccccc2)cc1COc1ccc(NC(C)=O)cc1` the value was “inactive”.
On the same count and under the same terms, the result for `COc1ccc(/C=N/NC(=O)c2ccn[nH]2)cc1COc1ccc(F)cc1` reads “inactive”.
Take `COc1cccc(CN2C(=O)CN(C3CCCCC3)C(=O)C2c2ccc(F)cc2)c1` (stereo not given): the activation is 0.406% [at 0.00035 µM].
With `COc1ccc(C(=O)N(Cc2ccco2)Cc2cccs2)c(O)c1`, the Potency is 50.1 µM (active).
Still for that read-out and setting: the result for `COc1cc(C2Nc3ccccc3C(=O)N2Cc2ccccc2)ccc1OCc1ccc(NC(C)=O)cc1` (stereo not given) reads “inactive”.
Same read-out and setting: the result for `CC(NC(=O)COC(=O)c1ccco1)C12CC3CC(CC(C3)C1)C2` (stereo not given) reads “inactive”; that for `O=C1CC(c2ccco2)CC2=C1C(c1ccc(O)cc1)n1nc(C(F)(F)F)nc1N2` (stereo not given), “inactive”.
In the case of `Cc1occc1-c1nnc(SCC(=O)Nc2ccccc2)n1C(C)c1ccccc1` (stereo not given), the activation was 0.0209% [at 0.00035 µM].
On to `COc1ccc(C2Nc3ccccc3C(=O)N2CCc2ccccc2)cc1COc1ccc(NC(C)=O)cc1` (stereo not given), for which the Potency is 7.94 µM (active).
In the case of `CCSCCOC(=O)C1=C(C)N(C)C(=O)NC1c1cc(OC)ccc1OC` (stereo not given), the activation is 1.56% [at 0.00035 µM].
For the compound `Oc1ccccc1-c1cc(C(F)(F)C(F)F)nc(-c2ccccc2)n1`, the activation is 0.7% [at 0.00035 µM].
Turning to `COc1ccc(C2Nc3ccccc3C(=O)N2Cc2ccccc2)cc1COc1ccc(C)cc1` (stereo not given), the Potency entry was “inactive”.
The same measure, in the same setting: the result for `O=C1c2ccccc2NC(c2ccc(OCc3ccccc3)c(OCc3ccccc3)c2)N1Cc1ccco1` (stereo not given) reads “inactive”.
Turning to `O=C(CSc1nc2scc(-c3ccco3)c2c(=O)n1-c1ccccc1)N1CCOCC1`, the activation was -0.79% [at 0.00035 µM].
The same measure, in the same setting: the result for `Cc1ccccc1N1CCN(c2ncnc3c2cnn3Cc2ccc(Cl)cc2)CC1` reads -0.314% [at 0.00035 µM].
Take `COc1ccc(C2Nc3ccccc3C(=O)N2Cc2cccnc2)cc1COc1ccc(NC(C)=O)cc1` (stereo not given): the Potency is 35.5 µM (active).
Take `COc1ccc2c(c1OC)C(=O)N1c3ccccc3C(=O)N(c3ccccc3F)C21` (stereo not given): the Potency entry is “inactive”.
The same measure, in the same setting: for `CC(=O)Nc1ccc(OCc2cccc(-c3nc4ccccc4c(=O)n3Cc3ccco3)c2)cc1` the value was “inactive”; for `O=C1c2ccccc2NC(c2ccc3c(c2)OCO3)N1Cc1ccco1` (stereo not given), “inactive”.

These data come from PubChem BioAssay AID933 (National Center for Advancing Translational Sciences (NCATS), 2007).
